The values below come from PubChem BioAssay.

The nature of experiment [1]: ICB984 medulloblastoma cell growth inhibition, synergistic combos for chromothripsis tumors, cisplatin or BGB combos (AID 1671451; call rule not given here;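 note: cells exposed for 96 hours before readout; 0% = vehicle DMSO and 100% = killing by high DMSO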). The conditions noted are these: ICB984 medulloblastoma cells, drug combinations, stronger effect = higher value.
Experiment [2] deals with 6-phosphogluconate dehydrogenase, decarboxylating (Homo sapiens) (UniProt P52209). Briefly: 6PGD enzyme inhibitors, primary screen, biochemical, human, recombinant enzyme, NADPH absorbance (AID 1159550;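 active = at least 20% inhibition of 6-phosphogluconate dehydrogenase activity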). The following applies: recombinant 6PGD, NADPH absorbance 341 nm; at 10 µM; stronger effect = higher value.
Experiment [3] can be described thus: stimulators of insulin release from INS-1E, primary screen, cell-based, 5 mM glucose, NPC library (AID 1117329;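 active = compound raises insulin release from rat beta cells at 5 mM glucose, no numeric limit stated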). The following applies: rat INS-1E insulin secretion, at 10 µM, stronger effect = higher value.
The nature of experiment [4]: growth inhibition of GSK3B-pretreated HCT116 cells – cell-based, CellTiter-Glo, 0.2 to 20 µM (AID 1117336;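 active = compounds lowering colon cancer cell viability after pretreatment blocking the GSK3B kinase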). The conditions noted are these: HCT116 viability after GSK3B inhibitor, at 20 µM, stronger effect = higher value. On the technique in general: In ATP-based viability assays light output follows the ATP content of the culture.
Experiment [5] in a line: inhibition of endothelial tube formation, primary screen, imaging, VEGF stimulated, CD31 staining, tube area, NPC library (AID 1117340;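 active = compound that reduces growth-factor-driven endothelial tube area in a mixed cell culture, no cutoff stated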). The following applies: VEGF-stimulated ADSC/ECFC co-culture, at 10 µM, stronger effect = higher value.
The nature of experiment [6]: glucagon-like peptide 1 release enhancers, primary assay, NCI-H716 cell line, NPC library (AID 1117341;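 active = compound raises GLP1 secretion from the human gut endocrine cells, with no numeric limit stated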). The following applies: NCI-H716 cells, at 10 µM, stronger effect = higher value.
Experiment [7] in a line: HCT116 colon cancer cell growth inhibition, primary screen, CellTiter-Glo luminescence, NPC library (AID 1117342;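 active = compounds that lower survival of HCT116 colon cancer cells in the luminescence readout, no numeric limit stated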). The following applies: at 20 µM (top of the series).
A short description of experiment [8]: CellTiter-Glo luminescent readout of SW480 viability loss, NPC library primary (AID 1117343;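 active = compounds that lower viability of the colon cancer cells in the luminescence readout, with no numeric limit stated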). The following applies: CellTiter-Glo luminescence; at 20 µM (top of the series) unless noted.
Experiment [9] can be described thus: decreased DLD-1 cellular survival, CellTiter-Glo luminescent readout, NPC compound collection, primary HTS (AID 1117346;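 active = compounds that lower survival of DLD-1 colon cancer cells in the luminescence readout, no cutoff given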). The following applies: DLD-1 viability, CellTiter-Glo luminescence; at 20 µM (top of the series).
Experiment [10] can be described thus: sensitizers of A549 cells to miR-34 induction, primary screen, imaging, A549 dox-inducible miR-34, nuclei and caspase counts (AID 1347080;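 active = compounds whose cell count with miR-34 switched on is under 0.7 times the count with it off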). The conditions noted are these: A549 miR-34 inducible, Hoechst nuclei count, 48 h.
Experiment [11] is described as follows: survival rescue of mitochondrial mutant cells in low glucose, primary screen, MELAS cybrids, Rieske KO mouse fibroblasts, CellTiter-Glo (AID 1508586).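 Note: z relative to plate mean and SD of compound and empty wells.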
Experiment [12] concerns Hepatitis C virus NS3 helicase. Briefly: HCV NS3 helicase inhibitors, primary screen, biochemical, fluorescence polarization, NIH Clinical Collection (AID 743270; call rule not given here). The conditions noted are these: NS3 helicase binding to Cy5-dT15 DNA, stronger effect = higher value, concentration not given here. (In fluorescence polarisation assays a small probe gives low polarisation when free and higher when bound to something large.)

The nature of experiment [13]: modulation of C. elegans fzo-1 (AID 1259413; call rule not given here;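 note: fzo-1 mutant C. elegans worms in liquid wells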). The following applies: C. elegans fzo-1 modulator screen, mean read-out; stronger effect = higher value.
Experiment [14] is described as follows: differential killing of epithelial or mesenchymal cells, primary screen, imaging, PC-3E GFP, TEM4-18 mCherry, co-culture (AID 1345086;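 active = compounds killing one labelled cell type while sparing the other, by normalised counts and ratio limits, not self-fluorescent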;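 note: cells exposed to compound for 72 h before imaging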;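 for red/green cell ratio (normalised): normalised mesenchymal count divided by normalised epithelial count so high means epithelial killing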). The following applies: imaging cell counts, at 1 µM.
In experiment [15] the target is NAD(+) hydrolase SARM1 (Homo sapiens) (UniProt Q6SZW1). Description: SARM1 TIR NADase inhibitors, cell lysate, NAD-Glo luminescence (AID 1508614;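 active = compound whose remaining NAD level is above about 45 nM, limit read from the data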;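 note: higher remaining NAD means stronger inhibition of SARM1 NADase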). The conditions noted are these: SAM-TIR HEK293T lysate NADase, at 1 µM, stronger effect = higher value.
Experiment [16] deals with Mitogen-activated protein kinase 7 (Homo sapiens) (UniProt Q13164). Briefly: ERK5 transactivation activators in reporter cells, primary screen, cell-based, HTS (AID 1508626;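 active = luciferase signal above three times the same-plate solvent-only control wells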;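 note: luciferase driven by Gal4-ERK5 fusion binding five Gal4 sites before minimal TATA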). The conditions noted are these: HeLa Gal4-ERK5 transactivation, 18 h, at 5 µM, stronger effect = higher value.
A short description of experiment [17]: liver-stage malaria parasite growth inhibition, primary screen, cell-based, HepG2, luciferase luminescence, HepG2 viability (AID 624349; in the data active = parasite load remaining mostly below about 12%, no sharp cut-off; inactive = mostly above about 10%;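 note: 100% = mean of DMSO negative control wells on the same plate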). The following applies: P. berghei liver stage in HepG2, luciferase luminescence, concentration not given here; parasite load remaining: stronger effect = lower value; viability: measured here: HepG2 viability without parasites.
The nature of experiment [18]: viability rescue of complex I mutant cybrids, primary screen, cell-based, galactose medium, ATP luminescence (AID 1645843;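 active = z-score of at least 1.8 in each of two replicates, scored against plate mean and spread of sample wells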;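 note: positive z means more ATP and so rescue of galactose-driven cybrid death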). The following applies: complex I mutant cybrid cells, 72 h, stronger effect = higher value.
Where [19] appears, read: stronger effect = lower value, cell number ratio, induced over uninduced.
The mark [20] stands for this setting: measured here: relative caspase fold change +Dox/-Dox.
Where [21] appears, read: measured here: total cells with miR-34 induction, stronger effect = lower value.
[22] abbreviates: measured here: total cells without miR-34 induction.
Where [23] appears, read: MELAS cybrid survival, CellTiter-Glo 48 h, stronger effect = higher value.
The mark [24] stands for this setting: Rieske KO mouse fibroblast survival, CellTiter-Glo 72 h.

Each structure is given as a SMILES string. Values joined by “and” are separate entries in the source; they are usually repeats but may differ in a detail not shown here. Equal entries are not always repeated. Active and inactive are the calls of the source.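 Rule for the calls, unless noted: active = mean z-score across replicates of 1.96 or higher in either the MELAS or the Rieske mutant cell line; inactive = the rest.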

6-phosphogluconate dehydrogenase, decarboxylating (Homo sapiens), sequence (P52209 whole entry, looked up): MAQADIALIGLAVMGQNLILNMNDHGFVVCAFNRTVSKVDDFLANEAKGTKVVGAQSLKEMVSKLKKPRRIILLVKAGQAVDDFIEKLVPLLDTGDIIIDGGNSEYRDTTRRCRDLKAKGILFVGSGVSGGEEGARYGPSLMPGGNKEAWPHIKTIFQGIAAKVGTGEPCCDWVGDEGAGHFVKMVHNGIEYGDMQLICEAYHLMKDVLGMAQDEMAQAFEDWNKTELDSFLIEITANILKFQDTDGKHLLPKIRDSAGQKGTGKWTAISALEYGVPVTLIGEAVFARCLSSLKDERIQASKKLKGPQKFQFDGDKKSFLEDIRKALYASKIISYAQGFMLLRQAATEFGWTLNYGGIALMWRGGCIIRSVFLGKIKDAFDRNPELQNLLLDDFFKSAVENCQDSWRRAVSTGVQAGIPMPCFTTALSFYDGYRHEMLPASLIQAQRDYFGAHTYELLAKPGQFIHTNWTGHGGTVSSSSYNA
Mitogen-activated protein kinase 7 (Homo sapiens), sequence (Q13164 whole entry, looked up, the tested form may be a part): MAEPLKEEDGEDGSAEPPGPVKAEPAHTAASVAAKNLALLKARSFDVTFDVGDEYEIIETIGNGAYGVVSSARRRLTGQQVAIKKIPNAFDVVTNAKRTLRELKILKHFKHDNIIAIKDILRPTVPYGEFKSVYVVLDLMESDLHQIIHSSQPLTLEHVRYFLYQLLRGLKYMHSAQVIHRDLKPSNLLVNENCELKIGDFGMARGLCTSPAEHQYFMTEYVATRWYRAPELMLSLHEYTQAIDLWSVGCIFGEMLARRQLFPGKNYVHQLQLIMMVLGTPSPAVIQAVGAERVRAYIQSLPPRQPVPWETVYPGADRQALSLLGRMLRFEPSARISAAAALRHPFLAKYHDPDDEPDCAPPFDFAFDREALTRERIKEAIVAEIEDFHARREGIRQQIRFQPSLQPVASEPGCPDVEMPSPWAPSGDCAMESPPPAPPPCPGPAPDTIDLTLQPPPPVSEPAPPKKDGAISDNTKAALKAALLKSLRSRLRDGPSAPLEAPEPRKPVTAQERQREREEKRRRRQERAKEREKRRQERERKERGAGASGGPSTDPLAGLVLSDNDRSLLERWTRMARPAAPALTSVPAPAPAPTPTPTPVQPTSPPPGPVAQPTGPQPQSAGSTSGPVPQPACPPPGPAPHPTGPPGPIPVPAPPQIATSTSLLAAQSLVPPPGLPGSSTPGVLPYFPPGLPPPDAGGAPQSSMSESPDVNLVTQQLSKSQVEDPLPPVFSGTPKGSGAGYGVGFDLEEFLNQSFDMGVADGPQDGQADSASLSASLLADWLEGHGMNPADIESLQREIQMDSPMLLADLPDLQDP
NAD(+) hydrolase SARM1 (Homo sapiens), sequence (Q6SZW1 whole entry, looked up, the tested form may be a part): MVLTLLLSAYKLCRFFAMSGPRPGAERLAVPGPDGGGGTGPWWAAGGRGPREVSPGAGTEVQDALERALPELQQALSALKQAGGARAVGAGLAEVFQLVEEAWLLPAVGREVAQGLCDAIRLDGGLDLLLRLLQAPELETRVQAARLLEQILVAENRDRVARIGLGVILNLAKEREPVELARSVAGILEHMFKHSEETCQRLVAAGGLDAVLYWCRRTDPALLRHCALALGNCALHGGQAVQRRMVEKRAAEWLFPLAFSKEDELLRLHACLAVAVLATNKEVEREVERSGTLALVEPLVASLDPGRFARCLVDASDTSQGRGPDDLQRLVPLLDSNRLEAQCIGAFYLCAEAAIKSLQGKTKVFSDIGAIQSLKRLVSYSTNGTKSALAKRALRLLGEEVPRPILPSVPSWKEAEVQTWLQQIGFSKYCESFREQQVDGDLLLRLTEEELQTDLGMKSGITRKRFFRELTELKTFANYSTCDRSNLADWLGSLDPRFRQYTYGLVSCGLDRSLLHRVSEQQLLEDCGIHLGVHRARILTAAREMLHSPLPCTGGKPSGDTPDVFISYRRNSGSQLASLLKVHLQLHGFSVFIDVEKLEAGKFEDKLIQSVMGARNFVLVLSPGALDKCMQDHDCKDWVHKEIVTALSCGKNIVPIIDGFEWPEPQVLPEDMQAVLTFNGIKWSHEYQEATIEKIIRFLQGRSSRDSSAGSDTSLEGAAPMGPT

As a reminder, the inhibition is the change of the read-out against control, counted positive when it falls. As for `CCn1cc(C(=O)O)c(=O)c2ccc(C)nc21`, the inhibition in experiment [1] (BGB IC20 combo, at 0.005 µM) was 7.03% and -21.5%; in experiment [1] (BGB IC40 combo, at 0.005 µM), -26.9% and -29.6%; in experiment [1] (BGB IC40 combo, at 0.05 µM) it was -0.123% and -9.89%; in experiment [1] (at 0.5 µM) it was -22.6% (inactive) and -21.9% (inactive); in experiment [1] (cisplatin combo, at 0.05 µM), -0.123% and -9.89%; in experiment [1] (cisplatin combo, at 0.5 µM), -52.2% and -39.7%. The inhibition was -11.7% and -29.5% in [1] (cisplatin combo, at 5 µM); -3.29% and -15.7% in [1] (measured here: 5 uM single agent, at 5 µM).
For `COc1ccc(-c2cc(=O)c3c(O)cc(O[C@H]4O[C@H](CO[C@@H]5O[C@@H](C)[C@H](O)[C@@H](O)[C@H]5O)[C@@H](O)[C@H](O)[C@H]4O)cc3o2)cc1`, in [2], the inhibition is 17.5% (inactive).
For `COc1ccc(-c2nc3ccc(C4=NNC(=O)CC4C)cc3[nH]2)cc1` (stereo not drawn), in experiment [3], the insulin secretion stimulation was 2.8% (inactive). Moreover, the viability decrease in [4] is 18.3% (inactive). The tube area decrease in experiment [5] is 80.8% (active). Also, in experiment [6], the GLP1 secretion stimulation was 6.8% (inactive). The inhibition of viability in [7] was 61.7% (active). Moreover, the viability decrease (inhibition) is 43% (inactive) in [8] and 52.3% (active) in experiment [9]. In addition, the figures for the fold change in [10] (setting [19]) and in [10] (setting [20]) were 0.906 (inactive) and 1.1, respectively. The cell count in [10] (setting [21]) was found to be 5650; in experiment [10] (setting [22]), 6230. The z-score in experiment [11] (setting [23]) is 1.76 (inactive); in experiment [11] (setting [24]), 0.199.
For `COC(=O)C1OC(=O)C2OC23C1(C)CCC1C2(C)CCC(=O)C(C)(C)C2CC(OC(C)=O)C13C` (stereo not drawn), in experiment [2], the inhibition was -6.02% (inactive).
With `O=C(O)COCCN1CCN(C(c2ccccc2)c2ccc(Cl)cc2)CC1` (stereo not drawn), the inhibition in [12] is -12.3% (inactive). Moreover, in [3], the insulin secretion stimulation is 4.3% (inactive). Besides, in experiment [4], the viability decrease was -8.4% (inactive). In addition, the tube area decrease in experiment [5] was 2.5% (inactive). Further, the GLP1 secretion stimulation in [6] was 1.4% (inactive). In addition, the inhibition of viability in experiment [7] is 11.2% (inactive). Further, the viability decrease (inhibition) in experiment [8] is -6.6% (inactive); in experiment [9], 8.8% (inactive). In addition, in [13], the mean signal is 254 (inactive). Moreover, the red/green cell ratio (normalised) in experiment [14] (actives lie on both sides, counts scaled to control wells, 1 = unselective) is 0.83 (inactive). In addition, the figures for the normalised cell number in experiment [14] (measured here: epithelial PC-3E GFP cell survival) and in experiment [14] (measured here: mesenchymal TEM4-18 mCherry cell survival) were 1.06 and 0.88, respectively. Also, the z-score in experiment [11] (setting [23]) was -0.429 (inactive) and 0.214 (inactive); in experiment [11] (setting [24]), 0.813 and 0.142. The remaining NAD in [15] is 10 nM (inactive). Besides, the luciferase signal in experiment [16] was 76 AU (inactive).
As to `C[C@H](CCC(=O)O)[C@H]1CC[C@H]2[C@@H]3C[C@H](O)[C@@H]4C[C@H](O)CC[C@]4(C)[C@H]3CC[C@]12C`, the inhibition in experiment [2] was 2.54% (inactive).
Usually viability stands for a read-out of living cells in per cent, often relative to untreated cells. For the compound `CS(=O)(=O)c1ccc([C@@H](O)[C@@H](CF)NC(=O)C(Cl)Cl)cc1`, the parasite load remaining in experiment [17] is 110% (inactive) and 27.9% (inactive). Also, the viability in experiment [17] was 101% and 68.5%. In addition, the insulin secretion stimulation in experiment [3] is 1.8% (inactive). Besides, the viability decrease in experiment [4] is -7.1% (inactive). In addition, the tube area decrease in [5] is 10.2% (inactive). Also, the GLP1 secretion stimulation in experiment [6] is 0.9% (inactive). Further, in [7], the inhibition of viability was 14.2% (inactive). For the same compound, the viability decrease (inhibition) is 17.1% (inactive) in [8] and 13.6% (inactive) in experiment [9]. Besides, the fold change was 0.925 (inactive) and 0.937 (inactive) in experiment [10] (setting [19]); 0.927 and 1.15 in experiment [10] (setting [20]). Moreover, the cell count is 8300 and 9020 in experiment [10] (setting [21]); 8980 and 9620 in experiment [10] (setting [22]). Also, the z-score in experiment [11] (setting [23]) was -0.214 (inactive) and 0.287 (inactive); in [11] (setting [24]) it was -1.14 and -0.231; in experiment [18], -1.65 (inactive). The remaining NAD in [15] is 10 nM (inactive). Besides, the luciferase signal in [16] is 136 AU (inactive).
